Laboratory results taken from ChEMBL document CHEMBL4513216, “Probing the Open Global Health Chemical Diversity Library for Multistage-Active Starting Points for Next-Generation Antimalarials” (ACS Infect Dis, 2020).
Out of some 68,000 compounds screened, about 2,700 (4%) showed an effect of 50% or more. The full list was thinned out, with strong results kept by preference.

The compounds below were run on Plasmodium berghei (assay: Screen against P. berghei liver stage (PbLuc), transformed with Luciferase, at 2uM). Conditions: tested at 2 uM.
Assay type: functional, HepG2
COc1ccc(OC)c(CNC(=O)N2CCC(n3cncn3)CC2)c1 showed an INHIBITION of 3.06%.
For CN(Cc1cccc(F)c1)S(=O)(=O)N1CCOCC1, the INHIBITION was 46.57%.
In the case of O=C(c1ccc(NC2CC2)nc1)N1CCCC(n2ccnc2)C1 (stereo not given), the INHIBITION is reported as -5.3%.
For Cn1cc(NS(=O)(=O)c2ccc(C(F)(F)F)cc2)ccc1=O, the INHIBITION was 21.83%.
Work on O=C1CC[C@@H](C(=O)N2CCc3[nH]nc(COc4cccc(Cl)c4)c3C2)N1 yielded an INHIBITION of 51.85%.
With CCc1cc(C(F)(F)F)c2c(C)nn(CC(=O)O)c2n1 the INHIBITION was 57.33%.
Cc1ccc(CN(C)C(=O)Cn2nc(-c3ccc(F)cc3)oc2=O)cc1 gave an INHIBITION of 5.28%.
Compound Cc1oc(-c2ccco2)nc1CN1CCCC(Cn2cncn2)C1 (stereo not given) has an INHIBITION of 43.7%.
CCCS(=O)(=O)NC(=O)c1ccc(CC)o1 showed an INHIBITION of 10.48%.
CCc1nnc2n1CCN(C(=O)C(C)Oc1ccc(C#N)cc1)C2 (stereo not given) showed an INHIBITION of 10.77%.
Cc1cc(NC(=O)CN2CCCC2c2noc(C3CC3)n2)n(C)n1 (stereo not given) gave an INHIBITION of -30.39%.
COc1ccc(C)cc1CC(=O)NS(=O)(=O)c1ccc(C(N)=O)cc1 was tested, and the INHIBITION was 43.75%.
In the case of CCN1CCn2c(-c3cccc(F)c3)cnc2C12CCN(C(C)=O)CC2, the INHIBITION is reported as -13.68%.
Cc1cnn(C2CCCN(C(=O)c3ccc4c(c3)CCC4)C2)c1 (stereo not given) showed an INHIBITION of 56.02%.
CC(C)(C)C(=O)NCCC(=O)N1CCC(Nc2cccnn2)CC1 showed an INHIBITION of -27.69%.
CC(=O)Nc1ccc(CN2CCOC2=O)cc1 was tested, and the INHIBITION was 55.66%.
COc1ccc(CN2CCO[C@@H]3C[C@@H](C(=O)NC(C)C)C[C@H]32)cc1 showed an INHIBITION of 3.72%.
CC(C)Cc1cc(NC(=O)c2n[nH]c3ccccc23)n(C)n1 was tested, and the INHIBITION was 64.16%.
Work on Cc1nn(C)cc1C(=O)N1CCC(CSc2ccccc2)C1 (stereo not given) yielded an INHIBITION of 3.22%.
For CCc1csc(C2CCCN(C(=O)c3ccc(=O)n(C)n3)C2)n1 (stereo not given), the INHIBITION was 26.51%.
Cc1nc(CN2C[C@@H]3CN(C(=O)C4(C#N)CC4)C[C@@H]3C2=O)cs1 showed an INHIBITION of 25.5%.
O=C(C1CC=CC1)N1C[C@@H]2CN(Cc3ccsc3)CCO[C@@H]2C1 gave an INHIBITION of -10.92%.
CCC(O)CN1CCN(C(=O)CCSC)CC1 (stereo not given) showed an INHIBITION of -38.59%.
Work on Cn1ccnc1CN1CC[C@H](O)[C@@H](n2ccc(=O)[nH]c2=O)CC1 yielded an INHIBITION of 31.14%.
With COc1cc2[nH]c(=O)c(CN3CCCC3C)cc2c(OC)c1OC (stereo not given) the INHIBITION was -5.51%.
CN1CCc2ncc(CNc3cc(N(C)C)ncn3)n2CC1 was tested, and the INHIBITION was -14.45%.
With CN(C)C(=O)Cc1ccc(-c2cccc3c2CCNC3)cc1 the INHIBITION was 2.11%.
For COc1ncccc1NC(=O)N1CCC(c2ccc(O)cc2)CC1, the INHIBITION was -14.28%.
CC(=O)N(C)CC(=O)Nc1ccc(C)cc1OCc1ccccc1 was tested, and the INHIBITION was 50.03%.
c1ccc(-c2nnn3c2COC(CNCC2CCOCC2)C3)cc1 (stereo not given) gave an INHIBITION of 12.36%.
CC(C)n1cc(C(=O)N2CCC(n3cc(C(C)(C)C)nn3)CC2)cn1 gave an INHIBITION of 22.39%.
In the case of Cc1cc(C(=O)NCCN2CCC(C)CC2)nn1C(C)(C)C, the INHIBITION is reported as 10.1%.
O=C(Cc1cccs1)N1C[C@H]2CC[C@@H](C1)N(Cc1ccccn1)C2=O showed an INHIBITION of 14.63%.
Cc1nc(NC(=O)c2ccc(-n3ncc(C#N)c3N)cc2)sc1C gave an INHIBITION of 78.98%.
With O=C(c1ccc2ccccc2c1)C1CCCN(C(=O)Cn2cncn2)C1 (stereo not given) the INHIBITION was 25.9%.
Work on CC(C)NC(=O)NCc1nnc2n1C(C(=O)N(C)C)CC2 (stereo not given) yielded an INHIBITION of 24.34%.
Cn1cc(N2CCC(NC(=O)c3c(F)cccc3Cl)C2=O)cn1 (stereo not given) showed an INHIBITION of 50.98%.
Work on COc1cccc(-c2n[nH]cc2C(=O)NC(C)CC(=O)O)c1 (stereo not given) yielded an INHIBITION of 1.06%.
CN(C)CCCN1CC2(CCN(C(=O)C3(C)CCCCO3)CC2)OC1=O (stereo not given) was tested, and the INHIBITION was -64.97%.
In the case of CCS(=O)(=O)CC(=O)NC(C)c1ccccc1Oc1ccccc1 (stereo not given), the INHIBITION is reported as -28.15%.
Cc1nccn1-c1ccc(NC(=O)C2CCCN2Cc2ccoc2)cc1 (stereo not given) gave an INHIBITION of 29.13%.
Work on COCC(=O)N1CCC2(COCc3cnc(-c4ccccc4)nc32)C1 (stereo not given) yielded an INHIBITION of -22.64%.
Cn1cc(CN2CCC3(CC2)CN(C(=O)c2cnccn2)CCO3)cn1 gave an INHIBITION of 2.22%.
Cc1nc(CC(C)C)cc(C(=O)N2C[C@@H](CN(C)C)[C@@H](CO)C2)n1 gave an INHIBITION of 3.46%.
With Cc1cc2ccccc2n1CCC(=O)NCCS(C)(=O)=O the INHIBITION was -67.22%.
Compound O=C(NCC1CCOC1)c1cc(-c2ccc(F)cc2)[nH]n1 (stereo not given) has an INHIBITION of -22.69%.
For Cn1cc(C(=O)NC[C@@H]2OC[C@H]3CN(Cc4ccco4)CC[C@H]32)cn1, the INHIBITION was -33.95%.
Work on Cc1ncc(CNCC2CCC(C(N)=O)CC2)n1-c1ccccc1 (stereo not given) yielded an INHIBITION of 72.05%.
Work on Cc1cc(C)n(CC2CN(Cc3nc(C4CC4)no3)CCO2)n1 (stereo not given) yielded an INHIBITION of 37.31%.
With c1csc(CNCC2COCc3c(-c4ccoc4)nnn3C2)n1 (stereo not given) the INHIBITION was -45.9%.
Cc1ccc(S(=O)(=O)Cc2noc([C@@H]3C[C@@H](O)CN3C)n2)cc1 was tested, and the INHIBITION was 32.59%.
For Cc1ccsc1CNC(=O)CC1CN(C(=O)OC(C)(C)C)C1, the INHIBITION was 55.36%.
With Cc1oc(-c2ccsc2)nc1CN1CCCC(c2ccnn2C)C1 (stereo not given) the INHIBITION was 13.88%.
Compound Cc1nc(N)cc(C2CCN2CCOc2ccccc2)n1 (stereo not given) has an INHIBITION of -43.34%.
With O=C(O)c1cc(-c2cccs2)nc2c(Br)cnn12 the INHIBITION was -11.83%.
With Cn1cc(-c2cnc(N3CCOCC3)nc2)cc1C(=O)NCCC#N the INHIBITION was -0.45%.
CN(Cc1ccco1)Cc1cncc2c1CCN(S(C)(=O)=O)C2 showed an INHIBITION of 51.94%.
With CS(=O)(=O)NCCCN1CCCC1c1ccsc1 (stereo not given) the INHIBITION was 51.46%.
Work on Cc1nc(NCc2nonc2C)cc(C(C)Cn2nc(C)c(C)c2C)n1 (stereo not given) yielded an INHIBITION of 84.94%.
In the case of COCCC(=O)N1CCc2c(CNc3ncccn3)cncc2C1, the INHIBITION is reported as 17.77%.
Cc1nccn1CC1CCCN1S(=O)(=O)Cc1ccc(F)cc1 (stereo not given) gave an INHIBITION of -88.61%.
For CCCc1nc(N2CCCN(c3ncccn3)CC2)c2cnn(C)c2n1, the INHIBITION was 17.73%.
Compound CC(C)Oc1ncnc2c1CCN(Cc1ccc(F)cc1)CC2 has an INHIBITION of 1.08%.
Work on Cc1cnc2c(S(=O)(=O)NCC3CCN(C4CC4)C3)cccc2c1 (stereo not given) yielded an INHIBITION of 51.21%.
With CN(C)C(C(=O)NCC1(C)COC1)c1cccc(F)c1 (stereo not given) the INHIBITION was -15.77%.
CN(C)C[C@H]1OC[C@@H]2CCN(C(=O)c3cccn3C)C[C@@H]21 was tested, and the INHIBITION was 8.65%.
With Cc1nc(C)n(CC2CCCN(Cc3cn4c(C)cccc4n3)C2)n1 (stereo not given) the INHIBITION was 60.64%.
In the case of CC(C1CC1)N(CC(=O)NC(=O)NC1CC1)C1CC1 (stereo not given), the INHIBITION is reported as 31.39%.
In the case of COc1cc(OC)cc(C(=O)NCc2nn(C)c3c2COCC3)c1, the INHIBITION is reported as -63.73%.
Compound CCNC(=O)C1(Cc2cc(-c3ccc(C)cc3)no2)CCCN(C)C1 (stereo not given) has an INHIBITION of -40.35%.
